D1 potentiator: Potentiators of Human D1 Dopamine Receptor: qHTS; D(1A) dopamine receptor (Homo sapiens), P21728; HEK293 TREx D1 cells, calcium flux, dopamine EC20 potentiation; potentiation, % at 10 µM; 0.036% of 360,000 active; in the data active means potentiation above about 30%; further: 0% is about no effect
Target sequence (P21728 whole entry, looked up): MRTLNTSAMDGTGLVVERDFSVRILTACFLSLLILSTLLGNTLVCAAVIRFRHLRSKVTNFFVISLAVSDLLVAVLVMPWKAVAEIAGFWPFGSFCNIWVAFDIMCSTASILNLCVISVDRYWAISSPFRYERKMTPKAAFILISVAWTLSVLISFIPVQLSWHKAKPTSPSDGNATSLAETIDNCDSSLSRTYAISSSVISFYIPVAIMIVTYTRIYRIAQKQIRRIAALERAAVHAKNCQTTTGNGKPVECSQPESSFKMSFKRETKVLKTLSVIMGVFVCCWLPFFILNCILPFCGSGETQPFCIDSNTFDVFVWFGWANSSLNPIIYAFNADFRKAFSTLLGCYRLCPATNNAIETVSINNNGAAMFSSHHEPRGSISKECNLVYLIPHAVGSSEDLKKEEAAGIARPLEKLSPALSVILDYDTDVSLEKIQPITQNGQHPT
D1 ag: Allosteric Agonists of the Human D1 Dopamine Receptor: qHTS; HEK293 T-REx D1 cells, calcium flux, agonist mode; activation, % at 2 µM; 1% of 360,000 active; D(1A) dopamine receptor (Homo sapiens), P21728; AID 504660, 2011; in the data active means activation above about 30%; further: 0% is about no effect
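Agonism was scored from calcium flux recorded over 180 s (1 read/s) after pintool compound addition, following a 10-cycle baseline. Cells were inducible force-coupled HEK293 TREx D1, plated overnight at 30 C and loaded with no-wash calcium dye.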
DRD3 agonist: qHTS of D3 Dopamine Receptor Agonist: qHTS. D(3) dopamine receptor (Homo sapiens), P35462. max activation, %. AID 652048, 2013. 0.58% of 410,000 active. D3R DiscoveRx beta-arrestin cells, luminescence, 90 min; in the data active means max activation above about 30%; further: 0% is about no effect
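Agonist mode: compounds and dopamine controls were applied to plated cells for 90 min at 37 degrees C after an overnight attachment at 1500 cells/well. Luminescent read-out followed 30 - 60 minutes at room temperature with DiscoveRx detection reagent.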
DRD3 antagonist: qHTS of D3 Dopamine Receptor Antagonist: qHTS. max response, negative = inhibition, %. D(3) dopamine receptor (Homo sapiens), P35462. D3R cells, DiscoveRx beta-arrestin luminescence, antagonist mode; stronger effect = lower value. 2.5% of 360,000 active. AID 652054, 2013; in the data active means max response below about -50%; inconclusive means no clear call, values can overlap the other calls; further: on the % scale 0 is the no-effect control and ±100 the full control effect
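Cells expressing the human receptor were seeded at 1500 cells/well, incubated overnight at 37 degrees C in 5% CO2, then exposed to library compounds with dopamine controls for 90 minutes at 37 degrees C before luminescent detection.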
D1 antagonist: Antagonist of Human D 1 Dopamine Receptor: qHTS; HEK293 TREx D1 cells, calcium flux, dopamine EC80; stronger effect = lower value; activity change, negative = inhibition, % at 10 µM; 3.2% of 360,000 active; AID 504652, 2011; in the data active means activity change below about -30%; further: on the % scale 0 is the no-effect control and ±100 the full control effect
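Kinetic fluorescence of a calcium dye serves as the read-out. D1-expressing Hek293 Trex cells, induced overnight at 30 C, are exposed to compound for 180 s before an EC80 dopamine addition, then read 180 s further.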
An asterisk follows results filed as active; ? = inconclusive; / = no result shown; ! = a repeat was not active. In the library only some 6.1% were active in any assay of this set; here they are far more common.

SMILES | D1 potentiator | D1 ag | DRD3 agonist | DRD3 antagonist | D1 antagonist
Cc1ccc(-n2[nH]c(C)c(C=Nc3ccc(Br)cn3)c2=O)cc1 | -8 | 2 | 0 | 7 | -33*
Cc1c(C(=O)N2CCN(c3ccc([N+](=O)[O-])cc3)CC2)sc2ncn(CC(=O)N3CCOCC3)c(=O)c12 | / | 54* | 1 | 0 | 9
CC1CCc2c(sc(NC(=O)COc3ccccc3C(C)(C)C)c2C#N)C1 (stereo unspecified) | 1 | -1 | -9 | / | -19
CC1c2[nH]c3ccccc3c2CCN1C(=O)Nc1ccccc1 (stereo unspecified) | -5 | 13 | -8 | 0 | -36*
COc1ccc(NC(=O)CSc2nc3c(oc4ccccc43)c(=O)n2Cc2ccco2)cc1Cl | -4 | 2 | 8 | / | 5
CC1=Nc2cc(C(=O)NCCc3ccc(Cl)cc3)ccc2Sc2ccc(C)cc21 | 5 | 10 | -13 | / | 6
COC(=O)NNC(=O)C12CC3CC(CC(C3)C1)C2 | 10 | 7 | 3 | -1 | -7
CC(=O)NC12CC3CC(C1)CC(C(=O)N1CCN(S(=O)(=O)c4cccc([N+](=O)[O-])c4)CC1)(C3)C2 | / | / | -5 | -13 | /
CCOc1ccc(NC(=O)Cn2nc(-c3ccncc3)ccc2=O)cc1 | -2 | 0 | 5 | / | 4
Cc1ccccc1OCCC(=O)OCC(=O)Nc1ccc(C)c(S(=O)(=O)N2CCCCC2)c1 | / | / | 1 | 12 | /
CCOc1c(OC(C)=O)ccc(/C=C2\N=C(SCC)SC2=O)c1[N+](=O)[O-] | -3 | 5 | 1 | -70* | -16
CCOc1ccccc1NC(=O)Nc1cc(C(=O)NCc2ccc(C)cc2)ccc1N1CCCC1 | 0 | 4 | -5 | / | 3
CCOC(=O)C1CCCCN1Cc1cc(OC)ccc1OC (stereo unspecified) | 4 | 2 | 2 | -26 | -4
CC1CN(CCCOc2ccccc2[N+](=O)[O-])CC(C)O1 (stereo unspecified) | -1 | -1 | -50 | -59* | -11
COc1ccc(CCNc2ccc(C(CC(N)=O)NC(=O)c3ccc(Br)cc3)cc2[N+](=O)[O-])cc1 (stereo unspecified) | 0 | 2 | -24 | -68* | 3
CCN1CCN(c2ccc(S(=O)(=O)N3CCCCC3)cc2NC(=O)Cc2ccccc2)CC1 | 8 | 2 | -7 | -18 | 4
CC1=C(C)CC(C(=O)NCc2ccccn2)C(C(=O)O)C1 (stereo unspecified) | -4 | 3 | 3 | 23 | -91*
CCc1nc(SCc2ccc(F)cc2)n[nH]1 | -1 | 1 | 7 | -15 | -6
COC(=O)c1ccc(C23CC4(C2)[C@H](CN(Cc2cccnc2)[C@@H]4c2ccccc2)C3c2ccc(C(F)(F)F)cc2)cc1 (stereo partly specified) | 3 | 10 | 4 | -5 | -8
CCCCCCOc1ccc(NC(=O)CC2C(=O)N(CC)C(=S)N2Cc2ccco2)cc1 (stereo unspecified) | -4 | 8 | -9 | 17 | -40*
COc1ccc2c(c1)OC(C)(C)C(c1ccccc1)C2c1ccc(OCCN2CCCC2)cc1 (stereo unspecified) | / | / | -16 | / | /
COc1ccccc1CNS(=O)(=O)c1ccc2c(c1)CC(C)N2C(=O)C1CCC1 (stereo unspecified) | -17 | 20 | 2 | 1 | -32*!
CCOC(=O)c1ccc(NC(=S)N2CCSC2c2ccc(Cl)cc2)cc1 (stereo unspecified) | -8 | 31* | -11 | -22 | -12
COc1cc(OC)c(N(C)C(=O)Cn2ncc3c(=O)oc4ccccc4c32)cc1Cl | 2 | -1 | -17 | / | 8
O=S(=O)(Nc1ccc(N2CCCCC2)cc1)c1ccc(F)c(F)c1 | -3 | 58* | 3 | 9 | -8
SMILES | D1 potentiator | D1 ag | DRD3 agonist | DRD3 antagonist | D1 antagonist
Clc1cccc(NCc2nnc(SCc3ccc(Cl)cc3Cl)o2)c1 | 8 | 1 | -12 | -63* | 5
CC(Sc1nnc2ccccn12)C(=O)Nc1ncc(Cl)cc1Cl (stereo unspecified) | -2 | 0 | -5 | -50* | 5
Cc1ccc2oc(C(=O)NCC(c3ccc(Cl)cc3)N3CCOCC3)c(C)c2c1 (stereo unspecified) | -1 | 0 | 6 | / | 3
CCN(CC)CCCNc1oc(/C=C/c2ccc(OC)c(OC)c2)nc1C#N | 0 | -1 | -2 | / | -5
Cc1ccc(NC(=S)N/N=C/c2c(Cl)cccc2Cl)c(C)c1 | -2 | 3 | -6 | -60* | -8
Cc1ccc(C(=O)N2CCN(Cc3ccc4c(c3)OCO4)CC2)cc1C | -7 | -2 | -25 | -62* | -20

High-throughput results deposited in PubChem BioAssay by National Center for Advancing Translational Sciences (NCATS).
